Source: PubChem (National Center for Advancing Translational Sciences (NCATS))
Sampled rows, rich in hits. Any-hit rate of the full collection: about 9.5%.
RE007 growth inh: qHTS Assay for Inhibitors of the HIV-1 protein Vpr. S. pombe RE007 Vpr strain, BacTiter-Glo ATP luminescence, 24 h. 360,000 compounds, 0.21% hits. Potency, µM (top dose mostly 92.2 µM), most hits filed as inhibitors; active = well fitted falling curve with a large enough effect; inconclusive = small, poorly fitted or top-dose-only effect; inactive = no such curve, though single readings can be large or run the other way; note: nearly all actives have a fitted effect of over 50% in size
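Fission yeast RE007 carrying one integrated HIV-1 vpr copy, seeded at OD 0.01 in PMG+AL medium with 23 nL pinned compound. Grown 24 h at 30 degrees; viability read by BacTiter-Glo luminescence after 5 min.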
Pf growth 96h: Primary qHTS for delayed death inhibitors of the malarial parasite plastid, 96 hour incubation; Potency, µM (titrated, usually from 28.7 µM), most hits filed as inhibitors; 320,000 compounds, 6.9% hits; P. falciparum luciferase reporter growth, 96 h
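Luminescence readout: decreased luciferase signal marks inhibited growth of reporter-expressing P. falciparum in infected red cells (2% hematocrit, 0.05% parasitemia final), exposed to compound two generations (96 h, 37 C, 5% CO2).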
SARS PLP yeast: qHTS of Yeast-based Assay for SARS-CoV PLP. S. cerevisiae expressing SARS-CoV PLpro, growth rescue. Potency, µM (doses to about 32.9 µM), most hits filed as activators. 330,000 compounds, 0.19% hits. AID 485353, 2010; calls by dose curve; note: nearly all actives have a fitted effect of over 55% in size
Pf growth 48h: Primary qHTS for delayed death inhibitors of the malarial parasite plastid, 48 hour incubation | P. falciparum luciferase growth in erythrocytes, 48 h | Potency, µM (titrated, usually from 28.7 µM), actives largely listed as inhibitors | 310,000 compounds, 5.9% hits
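Luminescence readout; reporter = integrated firefly luciferase in P. falciparum. RBC culture at 2% hematocrit, 0.1% parasitemia final, 37 C/5% CO2; decreased signal taken as growth inhibition.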
NS1 inh: qHTS Assay for Inhibitors of Influenza NS1 Protein Function. Potency, µM (top dose mostly 46.1 µM). 270,000 compounds, 0.4% hits; calls by dose curve; note: actives are rising curves; nearly all actives have a fitted effect of over 50% in size
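OD600 was taken as the measure of yeast growth restored by compound in an NS1-expressing S. cerevisiae strain. Cells had been washed out of glucose medium and diluted 1:100 into galactose -URA medium, pH 6.0.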
Numbers stand for hits; 0 = inactive; ? = inconclusive; - = no result shown; [ ] = dose if it differs, or a comment. Unless noted, calls come from the whole dose curve; as a rule, active = well fitted inhibition curve with a large enough effect; inconclusive = small, poorly fitted or top-dose-only effect, or another doubt; inactive = no such curve, though single readings can be large or run the other way.

SMILES | RE007 growth inh | Pf growth 96h | SARS PLP yeast | Pf growth 48h | NS1 inh
COc1cc(OC)c(OC)cc1CCC(C)NCCC(c1ccccc1)c1ccccc1 (stereo not drawn) | - | 2.08µM | 0 | 4.15µM | 0
Cc1ccc(S(=O)(=O)N2CCN(S(=O)(=O)N3CCCCC3)CC2)c(C)c1 | 0 | 0 | 0 | 0 | 0
COc1cc(NC(=S)N2CCCC2)cc(OC)c1 | 0 | 0 | 0 | 0 | 0
CC(=C/C(=O)O)/C=C/c1ccco1 | 0 | ? | 0 | ? | 0
COc1ccc(/C(N)=N/OC(=O)c2ccc(OC)c([N+](=O)[O-])c2)cc1OC | 0 | 0[5.75 µM] | 0 | ? | 0
O=C(CC1Oc2ccccc2NC1=O)NCc1ccccc1 (stereo not drawn) | 0 | 0 | 0 | - | 0
CCn1c(SCC(=O)N(C(C)C)C(C)C)nnc1-c1cc2ccccc2cc1O | 0 | 0 | 0 | 1.85µM | 0
C[C@H](CO)N1C[C@H](C)[C@@H](CN(C)C(=O)c2ccc3ccn(C)c3c2)OCc2cn(nn2)CCCC1=O | 0 | - | - | - | -
OC1(c2ccc(Br)cc2)CCN(Cc2cccc(Br)c2)CC1 | 0 | 4.65µM | 0 | ? | 0
CCOC(=O)N1CCN(C(=O)CSc2nc3ccccc3c(=O)n2-c2ccccc2)CC1 | 0 | ? | 0 | ? | 0
CCn1c(SCc2nc3ccccc3s2)nnc1-c1cccs1 | 0 | 10µM | ? | 0 | 0
Cc1ccc(NC(=O)C(c2ccccc2)c2ccccc2)c(O)c1 | 0 | ? | 0 | ? | 0
CC(C)C(=O)N1CCN(c2ccc(NC(=O)c3cccs3)cc2Cl)CC1 | 0 | 0 | 0 | ? | 0
Oc1cc2ccccc2nc1-c1ccccc1Cl | 0 | ? | 0 | 7.4µM | 0
O=c1c2c3c(sc2n2cnnc2n1Cc1ccccc1)CN(Cc1ccccc1)CC3 | 0 | ? | 0 | 10.4µM | ?
Cc1c(C#N)c(=O)c(-[n+]2ccccc2)c([S-])n1-c1ccc(Cl)cc1 | 0 | 0 | 0 | 0 | 0
Cc1ccc([N+](=O)[O-])cc1NC(=O)c1ccccc1 | 0 | 2.08µM | 0 | 0 | -
CCCCN(C(=O)c1ccc([N+](=O)[O-])s1)c1c(N)n(CCCC)c(=O)[nH]c1=O | 0 | ? | 0 | 10µM | -
O=C(CCl)N=c1sccn1Cc1cccc2ccccc12 | 0 | 1.5µM | 0 | ? | 0
CCO[C@H]1OC(C(=O)NCc2nc3ccccc3[nH]2)=C[C@@H](c2ccccc2)[C@@H]1CCCO | 0 | 0 | 0 | 0 | 0
Cc1cc(Cl)ccc1NC(=O)COC(=O)c1c(C)noc1C | 0 | 0 | 0 | 0 | -
CC(NC(=S)NC1CCCCC1)c1ccc(C(C)(C)C)cc1 (stereo not drawn) | 0 | 0 | 0 | 5.86µM | 0
CCN1C(=O)[C@@H]2[C@@H](c3ccc(-c4ccc(C(C)=O)cc4)c(OC)c3)N3CCC[C@@]3(C(=O)OC)[C@@H]2C1=O | 0 | 6.6µM | 0 | 10µM | -
COc1ccc(/C=N/Nc2nc(-c3ccc(C)cc3)c(NC(C)=O)s2)cc1OC | 0 | 1.17µM | 0 | 1.17µM | ?
COc1ccc(N(CC(=O)Nc2ccc(F)cc2)S(=O)(=O)c2ccccc2[N+](=O)[O-])c(OC)c1 | 0 | 0 | 0 | ? | 0
SMILES | RE007 growth inh | Pf growth 96h | SARS PLP yeast | Pf growth 48h | NS1 inh
C[C@H]1CN([C@@H](C)CO)C(=O)c2cc(Br)cnc2O[C@H]1CN(C)C(=O)c1ccc2c(c1)OCO2 | 0 | - | - | - | -
COc1ccc2cc(C(=O)N(C)CC(=O)Nc3ccccc3Br)ccc2c1 | 0 | 0 | 0 | 0 | -
Cc1ccc(S(=O)(=O)N(C)c2ccccc2C(=O)Nc2c(F)cccc2F)cc1 | 0 | ? | 0 | 0 | 0
CC1(c2ccccc2Cl)NC(=O)N(CC(=O)NCc2ccc3c(c2)OCO3)C1=O (stereo not drawn) | 0 | 0 | 0 | 0 | 0
Cc1cc(C)cc(NC(=S)NCCc2ccc(S(N)(=O)=O)cc2)c1 | 0 | 1.65µM | 0 | 0 | 0
CNC[C@@H]1OCc2ccccc2-c2ccccc2C(=O)N([C@H](C)CO)C[C@@H]1C | 0 | - | - | - | -
Cc1ccc(S(=O)(=O)N2CCOCC2)cc1NS(=O)(=O)c1ccc(F)c(F)c1 | 0 | 0 | 0 | 0 | -
Cc1cc(C)c(S(=O)(=O)N2CCN(C(=O)C(C)Cn3cncn3)CC2)c(C)c1 (stereo not drawn) | 0 | 0 | 0 | 0 | 0
COc1c(C(CC(C)C)OC(C)=O)ccc2c1C(=O)OCc1cc(C)cc(O)c1O2 (stereo not drawn) | 0 | 0 | 0 | 8.28µM | 0
O=C1CSC(c2ccc(F)cc2)N1c1nc2ccccc2s1 (stereo not drawn) | 0 | 10µM | 0 | 0 | 0
O=C(NCCCN1CCOCC1)c1ccc(Sc2ccc(Br)cc2)c([N+](=O)[O-])c1 | 0 | 15µM | 0 | 0 | 0
Cc1ccc(NC(=S)NNC(=O)c2cccc([N+](=O)[O-])c2)cc1Cl | 0 | 0 | 0 | 0 | 0
O=C1NCCCN1C1OC(CO)C(O)C1O (stereo not drawn) | 0 | - | - | - | -
CCOc1cc(S(=O)(=O)n2cc(-c3ccc(F)cc3)c(N)n2)cc(OCC)c1OCC | 0 | - | 0 | 8.3µM | 0
O=C(CSC1=NCCN1)c1ccccc1 | - | - | - | - | 0
O=C(NCc1cccs1)C1CCC(CNS(=O)(=O)c2ccc(Br)s2)CC1 (stereo not drawn) | 0 | 7.38µM | 0 | - | 0
Cc1ccc(S(=O)(=O)N(C)C)cc1NC(=O)c1cc(=O)c2ccccc2o1 | 0 | 0 | 0 | 0 | 0
CC1CN(S(=O)(=O)c2ccccc2)C(C)N1C(=O)N1CCOCC1 (stereo not drawn) | 0 | 0 | 0 | 0 | 0
CC1CCC(C(C)C)C(OC(=O)CSc2nnc(N)s2)C1 (stereo not drawn) | 0 | ? | 0 | ? | 0
CCOC(=O)N1CCC(N2CCCC(CO)(Cc3cccc(OC)c3)C2)CC1 (stereo not drawn) | 0 | 3.29µM | 0 | ? | 0
CCCCNC(=O)O/N=C(\N)CS(=O)(=O)C(C)(C)C | 0 | 0 | 0 | 0 | 0
O=C(O)C1Cc2ccccc2CN1C(=O)CCl (stereo not drawn) | 0 | ? | 0 | ? | -
Cc1ccc(NC(=O)c2cccc(S(=O)(=O)Nc3c(C)n(C)n(-c4ccccc4)c3=O)c2)cc1C | 0 | - | - | - | -
COC(=O)CN1C(=S)N(c2ccc(OC)cc2)C(=O)/C1=C/c1ccc(OC)cc1 | 0 | 0 | 0 | 12µM | 0
CC(C)C(NC(=O)c1ccc(F)cc1)C(=O)NC1(C)CCS(=O)(=O)C1 (stereo not drawn) | 0 | 0 | 0 | 0 | -
SMILES | RE007 growth inh | Pf growth 96h | SARS PLP yeast | Pf growth 48h | NS1 inh
COc1ccc(-c2csc3ncnc(N4CCN(C(=O)c5ccco5)CC4)c23)cc1 | 0 | ? | 0 | ? | -
COc1ccc(-[n+]2c(-c3ccccc3)cc(-c3ccc(C)cc3)cc2-c2ccccc2)cc1 | 0 | 0 | 0 | 0.928µM | 0
O=C(Nc1ccc(N2CCN(C(=O)c3ccco3)CC2)c(Cl)c1)c1cccs1 | 0 | - | 0 | 5.22µM | 0
O=C(NC1CCCCC1)C(c1cc2c(cc1[N+](=O)[O-])OCO2)N1CCCCC1 (stereo not drawn) | - | 13µM | 0 | ? | 0
CC1CCN(Cc2cc(=O)oc3ccc(C(C)C)cc23)CC1 | 0 | 1.85µM | 0 | 3.29µM | 0
O=C(NCC1CCCO1)c1nc2c(nnn2Cc2ccccc2Cl)c(=O)[nH]1 (stereo not drawn) | 0 | 13.1µM | 0 | 0 | 0
Cc1ccc(-c2csc(NC(=O)c3ccc(C)o3)n2)cc1 | ? | 0 | 0 | 0 | 0
NS(=O)(=O)c1ccc(NC(=O)Nc2ccccc2F)cc1 | - | - | - | - | 0
